Data taken from the supplement of paper PMC11732987, “Enantioselective OTUD7B fragment discovery through chemoproteomics screening and high-throughput optimisation” (Communications Chemistry, 2025).
Unmarked numbers belong to inactive results.

Columns and labels:
Experiment in all cases: log2 ratio of Biotin-Ahx-Ub-VS probe labelling (fragment/DMSO); higher = less target engagement (more negative = stronger competition), active = hit call of the paper (q ≤ 0.05, log2 ratio ≤ -1)
Details in all cases: compound concentration: 200 uM; treatment time: 3 h
OTUD6B = molecular target: T1, OTUD6B (UniProt Q8N6M0)
T1 sequence (whole entry): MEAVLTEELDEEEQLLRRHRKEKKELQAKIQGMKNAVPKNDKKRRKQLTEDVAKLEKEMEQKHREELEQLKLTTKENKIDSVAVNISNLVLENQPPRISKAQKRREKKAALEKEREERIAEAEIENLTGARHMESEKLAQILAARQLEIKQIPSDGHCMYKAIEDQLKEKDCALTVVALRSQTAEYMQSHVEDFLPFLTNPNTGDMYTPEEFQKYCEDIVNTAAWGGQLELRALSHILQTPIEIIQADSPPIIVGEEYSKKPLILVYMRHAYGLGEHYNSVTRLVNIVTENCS
In short: (§1)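 HEK293T lysate (495 µg per sample, in Tris/CHAPS/IGEPAL buffer with protease inhibitors) was treated in triplicate with fragment at 200 µM or with DMSO for 3 h. It was then treated with Biotin-Ahx-Ub-VS (0.5 µM final) for 1 h. Labelled DUBs were NeutrAvidin-enriched, digested with LysC and trypsin, and run by diaPASEF LC-MS/MS. Spectronaut label-free quantities were global-median-normalised. Values are average log2 ratios fragment/DMSO by unpaired t-test, using proteins with ≥2 unique peptides.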

OTUD7B = molecular target: T2, OTUD7B (UniProt Q6GQQ9)
T2 sequence (whole entry): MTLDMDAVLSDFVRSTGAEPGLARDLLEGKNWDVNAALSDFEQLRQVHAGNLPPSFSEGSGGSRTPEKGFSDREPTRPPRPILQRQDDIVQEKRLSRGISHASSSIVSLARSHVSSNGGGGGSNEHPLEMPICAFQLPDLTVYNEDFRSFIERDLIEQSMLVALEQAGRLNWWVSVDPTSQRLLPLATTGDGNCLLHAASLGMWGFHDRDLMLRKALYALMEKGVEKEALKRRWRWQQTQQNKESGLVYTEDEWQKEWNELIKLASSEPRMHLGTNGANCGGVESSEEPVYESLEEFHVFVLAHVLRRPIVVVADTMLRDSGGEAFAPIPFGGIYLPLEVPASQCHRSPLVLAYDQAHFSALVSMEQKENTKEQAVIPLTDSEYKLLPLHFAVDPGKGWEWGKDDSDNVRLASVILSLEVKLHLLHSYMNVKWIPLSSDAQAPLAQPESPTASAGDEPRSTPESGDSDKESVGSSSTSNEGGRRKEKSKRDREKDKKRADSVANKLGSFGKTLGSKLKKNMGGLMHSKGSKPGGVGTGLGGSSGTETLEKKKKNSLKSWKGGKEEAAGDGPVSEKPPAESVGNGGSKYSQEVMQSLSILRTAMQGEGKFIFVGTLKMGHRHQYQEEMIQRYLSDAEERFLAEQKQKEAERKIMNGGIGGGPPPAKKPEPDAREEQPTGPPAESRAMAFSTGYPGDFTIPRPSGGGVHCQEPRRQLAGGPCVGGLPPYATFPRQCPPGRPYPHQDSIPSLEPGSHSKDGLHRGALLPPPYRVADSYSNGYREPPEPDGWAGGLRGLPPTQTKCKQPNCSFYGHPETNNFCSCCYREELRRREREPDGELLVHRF
In short: as §1

PRPF8 = PRPF8 (UniProt Q6P2Q9)
In short: as §1

PSMD7 = molecular target: T3, PSMD7 (UniProt P51665)
T3 sequence (whole entry): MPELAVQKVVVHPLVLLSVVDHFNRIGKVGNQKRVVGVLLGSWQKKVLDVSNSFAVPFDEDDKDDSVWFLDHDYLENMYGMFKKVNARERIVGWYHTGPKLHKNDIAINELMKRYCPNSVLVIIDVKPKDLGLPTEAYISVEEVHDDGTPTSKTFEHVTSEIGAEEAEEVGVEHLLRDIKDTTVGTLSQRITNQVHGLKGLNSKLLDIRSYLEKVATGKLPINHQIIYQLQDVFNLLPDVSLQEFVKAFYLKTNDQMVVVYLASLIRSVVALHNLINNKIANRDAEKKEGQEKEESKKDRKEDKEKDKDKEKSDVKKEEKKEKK
In short: as §1

UCHL1 = UCHL1 (UniProt P09936)
UCHL1, sequence (P09936 whole entry, looked up): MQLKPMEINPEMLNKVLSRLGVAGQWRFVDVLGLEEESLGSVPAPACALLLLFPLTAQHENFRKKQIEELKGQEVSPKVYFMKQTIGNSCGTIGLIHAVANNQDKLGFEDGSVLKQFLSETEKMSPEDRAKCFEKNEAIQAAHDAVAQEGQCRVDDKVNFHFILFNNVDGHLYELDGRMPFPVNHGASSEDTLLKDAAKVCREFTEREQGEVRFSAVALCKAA
In short: as §1

UCHL3 = molecular target: T4, UCHL3 (UniProt P15374)
T4 sequence (whole entry): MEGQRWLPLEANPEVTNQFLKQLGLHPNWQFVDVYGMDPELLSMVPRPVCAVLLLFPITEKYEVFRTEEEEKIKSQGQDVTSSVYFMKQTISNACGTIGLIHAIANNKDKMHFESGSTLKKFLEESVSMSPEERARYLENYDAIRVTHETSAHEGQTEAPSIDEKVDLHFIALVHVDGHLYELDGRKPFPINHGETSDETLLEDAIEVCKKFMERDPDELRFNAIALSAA
In short: as §1

UCHL5 = molecular target: T5, UCHL5 (UniProt Q9Y5K5)
T5 sequence (whole entry): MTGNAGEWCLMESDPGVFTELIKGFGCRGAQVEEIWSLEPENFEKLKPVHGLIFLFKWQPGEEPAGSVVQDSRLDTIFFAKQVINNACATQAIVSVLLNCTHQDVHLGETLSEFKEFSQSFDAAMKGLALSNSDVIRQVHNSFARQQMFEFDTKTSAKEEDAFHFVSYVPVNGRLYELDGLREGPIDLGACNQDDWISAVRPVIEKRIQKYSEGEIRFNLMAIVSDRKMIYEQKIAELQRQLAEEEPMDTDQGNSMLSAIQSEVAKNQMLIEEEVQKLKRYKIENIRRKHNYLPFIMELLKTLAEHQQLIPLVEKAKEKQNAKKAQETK
In short: as §1

USP10 = USP10 (UniProt Q14694)
USP10, sequence (Q14694 whole entry): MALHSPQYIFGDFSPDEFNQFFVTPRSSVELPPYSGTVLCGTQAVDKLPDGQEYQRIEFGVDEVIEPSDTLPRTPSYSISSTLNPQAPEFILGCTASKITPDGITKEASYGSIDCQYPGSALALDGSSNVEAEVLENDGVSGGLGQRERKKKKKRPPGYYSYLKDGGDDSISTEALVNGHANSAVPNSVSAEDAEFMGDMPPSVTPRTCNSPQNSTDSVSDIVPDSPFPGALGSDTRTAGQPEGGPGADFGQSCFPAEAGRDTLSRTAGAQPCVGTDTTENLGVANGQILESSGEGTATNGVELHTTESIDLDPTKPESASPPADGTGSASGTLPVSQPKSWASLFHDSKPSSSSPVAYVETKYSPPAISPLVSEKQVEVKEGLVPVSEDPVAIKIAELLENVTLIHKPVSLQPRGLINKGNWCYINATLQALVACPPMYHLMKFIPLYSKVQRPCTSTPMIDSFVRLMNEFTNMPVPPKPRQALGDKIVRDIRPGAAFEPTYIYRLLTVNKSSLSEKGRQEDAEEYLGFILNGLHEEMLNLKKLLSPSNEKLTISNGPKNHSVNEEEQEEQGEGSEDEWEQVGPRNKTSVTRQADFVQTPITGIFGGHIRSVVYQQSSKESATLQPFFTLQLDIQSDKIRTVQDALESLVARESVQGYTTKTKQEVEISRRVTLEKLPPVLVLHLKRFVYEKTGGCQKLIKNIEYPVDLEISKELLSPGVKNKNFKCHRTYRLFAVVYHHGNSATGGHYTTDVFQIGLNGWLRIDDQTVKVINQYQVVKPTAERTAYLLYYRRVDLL
In short: as §1

USP15 = molecular target: T6, USP15 (UniProt Q9Y4E8)
T6 sequence (whole entry): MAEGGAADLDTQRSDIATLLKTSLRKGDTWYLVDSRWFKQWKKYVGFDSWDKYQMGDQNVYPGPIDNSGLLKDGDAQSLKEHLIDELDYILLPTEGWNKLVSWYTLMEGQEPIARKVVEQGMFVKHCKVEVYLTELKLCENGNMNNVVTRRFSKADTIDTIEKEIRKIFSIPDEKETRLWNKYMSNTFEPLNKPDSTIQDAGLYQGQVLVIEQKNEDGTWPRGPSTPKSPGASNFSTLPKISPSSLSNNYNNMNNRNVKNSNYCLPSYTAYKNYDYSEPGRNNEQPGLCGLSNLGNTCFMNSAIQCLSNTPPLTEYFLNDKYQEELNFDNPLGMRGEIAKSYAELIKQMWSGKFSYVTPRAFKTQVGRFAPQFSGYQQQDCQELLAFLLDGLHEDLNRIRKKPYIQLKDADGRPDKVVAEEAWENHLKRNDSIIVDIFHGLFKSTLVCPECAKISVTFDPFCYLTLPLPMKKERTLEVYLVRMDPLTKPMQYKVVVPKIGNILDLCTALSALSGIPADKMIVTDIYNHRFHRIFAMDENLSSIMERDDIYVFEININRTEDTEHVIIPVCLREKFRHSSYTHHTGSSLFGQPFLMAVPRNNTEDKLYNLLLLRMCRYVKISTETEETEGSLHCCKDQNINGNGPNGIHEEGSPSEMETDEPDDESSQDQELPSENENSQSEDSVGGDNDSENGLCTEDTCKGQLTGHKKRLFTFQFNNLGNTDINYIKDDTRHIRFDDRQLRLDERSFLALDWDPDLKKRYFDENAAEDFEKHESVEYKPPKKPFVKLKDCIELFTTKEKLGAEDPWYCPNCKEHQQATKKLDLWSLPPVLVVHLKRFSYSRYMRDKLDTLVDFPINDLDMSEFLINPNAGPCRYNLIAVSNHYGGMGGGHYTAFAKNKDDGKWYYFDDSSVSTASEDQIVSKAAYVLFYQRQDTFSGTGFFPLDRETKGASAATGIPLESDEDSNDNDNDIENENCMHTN
In short: as §1

USP16 = USP16 (UniProt Q9Y5T5)
USP16, sequence (Q9Y5T5 whole entry, looked up): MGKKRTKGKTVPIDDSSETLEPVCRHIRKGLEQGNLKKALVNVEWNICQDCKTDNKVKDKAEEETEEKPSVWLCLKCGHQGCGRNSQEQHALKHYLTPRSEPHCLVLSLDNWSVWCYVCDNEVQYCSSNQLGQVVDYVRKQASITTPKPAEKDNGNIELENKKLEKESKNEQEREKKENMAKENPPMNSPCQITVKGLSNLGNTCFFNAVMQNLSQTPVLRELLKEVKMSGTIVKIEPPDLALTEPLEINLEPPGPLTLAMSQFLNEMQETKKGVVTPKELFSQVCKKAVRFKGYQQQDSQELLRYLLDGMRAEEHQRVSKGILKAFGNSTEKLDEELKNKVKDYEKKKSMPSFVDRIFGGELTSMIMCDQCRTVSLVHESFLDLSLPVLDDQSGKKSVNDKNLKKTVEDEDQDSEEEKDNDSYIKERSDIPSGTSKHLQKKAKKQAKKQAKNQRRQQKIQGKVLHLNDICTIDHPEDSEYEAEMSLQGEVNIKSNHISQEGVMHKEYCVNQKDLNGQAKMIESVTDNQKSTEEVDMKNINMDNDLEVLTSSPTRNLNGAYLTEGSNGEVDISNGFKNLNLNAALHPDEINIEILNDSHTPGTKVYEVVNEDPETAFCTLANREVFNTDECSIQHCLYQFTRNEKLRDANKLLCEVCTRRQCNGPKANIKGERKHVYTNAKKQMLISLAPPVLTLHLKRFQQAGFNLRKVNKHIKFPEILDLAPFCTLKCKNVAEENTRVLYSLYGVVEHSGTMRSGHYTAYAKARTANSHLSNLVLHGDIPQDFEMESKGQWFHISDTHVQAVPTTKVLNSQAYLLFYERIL
In short: as §1

For N#Cc1cnn(-c2ccccc2)c1NC(=O)CCl, the “log2 ratio of Biotin-Ahx-Ub-VS probe labelling” value (“log2 ratio” for short) (OTUD6B) was -0.394, the “log2 ratio” value (OTUD7B) was -1.83 (active) and the “log2 ratio” value (PRPF8) was -0.0739. The “log2 ratio” value (PSMD7) was -0.397, the “log2 ratio” value (UCHL1) was -1.35 (active) and the “log2 ratio” value (UCHL3) was 0.168. The “log2 ratio” value (UCHL5) was -0.235, the “log2 ratio” value (USP10) was -0.0214 and the “log2 ratio” value (USP15) was -0.516. For the same compound, the “log2 ratio” value (USP16) was -0.0136.
